# Hits are enriched below; roughly 10% of the tested compounds scored in any of these assays.
# HP1b binding inh = inhibitors of HP1-beta chromodomain binding to methylated histone tails; P83916; AlphaScreen HP1-beta / biotin-H3K9me3 peptide binding; Potency, µM (titrated, usually from 114 µM), for inactives: at the highest dose activity change, negative = inhibition, most hits filed as inhibitors; 390,000 compounds, 0.56% hits; also: potency is read from the fitted curve at half-maximal effect; nearly all actives have a fitted effect of over 70% in size
#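 AlphaScreen: HP1-beta (50 nM) preformed 30 min with biotin-H3(1-18)K9me3 peptide (50 nM) in PBS pH 7.4, 0.01% Tween-20. Compound added for 30 min at RT, then streptavidin donor/nickel chelate acceptor beads (10 ug/mL) for 30 min.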
# CtBP-E1A inh = CtBP/E1A binding inhibition. AlphaScreen GST-E1A/His-CtBP binding, 1536-well; active compounds read low. activity change, % (test concentration not listed). 340,000 compounds, 0.49% hits. AID 651724; in the data active = activity change below about -65%; inconclusive = mostly about -30% to -63%; also: % is scaled to controls: 0 for no effect and ±100 for the full control effect
#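 Steps: dispense buffer (Tris pH 8.0, NaCl 300 mM, TCEP 1 mM, BSA, Tween 20); add 5X protein mix (GST-E1A, His-CtBP, 125 nM each); pin 23 nL compound; 2 h at 37 °C, dark; add 5X beads (50 ug/mL); 1 h; read.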
# Six1-Eya2 blk = Six1/Eya2 interaction inhibition. activity change, % (test concentration not listed). AlphaScreen GST-Six1/His-Eya2 binding, biochemical; active compounds read low. 360,000 compounds, 0.56% hits. Q15475+O00167. AID 651725; in the data active = activity change below about -65%; inconclusive = mostly about -30% to -63%; also: % is scaled to controls: 0 for no effect and ±100 for the full control effect
#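 AlphaScreen luminescence read after one hour at 37 °C in darkness. Pin-transferred compounds met GST-Six1 and His-Eya2 protein (5X stock 250 nM/500 nM) plus glutathione donor and Ni-chelate acceptor beads (5X, 50 ug/mL).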
# G9a inh = G9a (human) methyltransferase inhibition | Q96KQ7 | G9a H3K9 monomethylation, AlphaScreen, 2 h | Potency, µM (highest dose often 102 µM), for the others: at the top dose activity, negative = inhibition, most hits filed as inhibitors | 350,000 compounds, 8.8% hits; also: potency is read from the fitted curve at half-maximal effect; % is scaled to controls: 0 for no effect and ±100 for the full control effect; nearly all actives have a fitted effect of over 75% in size
#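 Readings reflect AlphaScreen signal from monomethyl-H3K9 antibody detection. HMT at 20 nM; substrate b-H3K9 500 nM; cofactor SAM 20 uM; 2 h RT reaction; compounds tested as titrations in qHTS with 15 min preincubation.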
# JMJD2A Tudor inh = blocks the human JMJD2A Tudor domain | O75164 | AlphaScreen JMJD2A-Tudor / H3K4me3 peptide binding | Potency, µM (series often up to 114 µM), for the others: at the highest dose activity change, negative = inhibition, hits mostly inhibitors | 390,000 compounds, 4.4% hits | AID 504339; also: potency is read from the fitted curve at half-maximal effect; % is scaled to controls: 0 for no effect and ±100 for the full control effect; nearly all actives have a fitted effect of over 50% in size
# BAZ2B inh = inhibitors of human BAZ2B bromodomain | AID 504333 | Q9UIF8 | 360,000 compounds, 4.4% hits | AlphaScreen BAZ2B-H3K14Ac peptide displacement | Potency, µM (highest dose often 114 µM), without a hit: at the highest dose activity change, negative = inhibition, usual class: inhibitors; also: potency is read from the fitted curve at half-maximal effect; % is scaled to controls: 0 for no effect and ±100 for the full control effect; nearly all actives have a fitted effect of over 60% in size
#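 BAZ2B 50 nM plus b-H3(5-23)K14Ac 50 nM, PBS pH 7.4/0.01% Tween-20, 30 min RT; compound added (max 110 uM), 30 min RT; streptavidin donor/Ni-chelate acceptor beads 10 ug/mL final, 20 min dark; AlphaScreen read.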
# The depositor's hits bear a star; ? = inconclusive; nt = not tested or not shown; ! = repeats disagree; [ ] = dose if it differs, or a comment. Unless noted, calls follow the shape of the dose curve; as a rule, active = well fitted inhibition curve with a large enough effect; inconclusive = small, poorly fitted or top-dose-only effect; inactive = no such curve, though single readings can be large or run the other way.
SMILES,HP1b binding inh,CtBP-E1A inh,Six1-Eya2 blk,G9a inh,JMJD2A Tudor inh,BAZ2B inh
CCCc1[nH]n(-c2ccc([N+](=O)[O-])cc2)c(=O)c1C=NCCN1CCNCC1,nt,nt,nt,-42%,nt,-4%
O=C(CNC(=O)c1ccc(F)cc1)N/N=C/c1cc(Br)ccc1OCc1ccccc1,26%,nt,-6,18%[59 µM],-30%,4%
CCC(C)NC(=O)Cn1c(=O)n(CC2CCC(C(=O)NC)CC2)c(=O)c2sccc21 (stereo not given),38%,nt,nt,3%[59 µM],-4%,-1%
Cc1ccc(-n2nc(C(=O)NN)c(C)c(C#N)c2=O)cc1Cl,31%,-5,-11,?,-23%,0%
CCCCCCn1cc(CN2CC(N3CCCCC3)CS2(=O)=O)nn1 (stereo not given),nt,-22,15,nt,nt,nt
COc1ccc(NC(=O)CN2CCc3ccccc3C2)cc1OC,24%,11,-6,3%,-8%,-15%
COc1cc(/C=C/C(=O)Nc2nnc(CC(C)(C)C)s2)cc(OC)c1OC,?,10,11,2.2µM*,?,-11%
O=C(NN1CCOCC1)c1sc2cccc(F)c2c1Cl,13%,-1,3,28µM*,-30%,-21%
S=C(NCc1ccco1)Nc1ccccn1,34%,1,-11,?,-28%,?
CCN(CC)C(=O)CSc1nc(N)c(C(=O)Nc2ccc(OC)cc2)s1,10%,-20,-9,-5%[59 µM],-27%,-24%
Cc1ccccc1CS(=O)(=O)c1ncc(Cl)c(C(=O)Nc2ccc(F)cc2)n1,33%,nt,-10,22µM*,5%,-14%
C#CCOCCOCCOCCNc1nc(N2CCN(C(=O)[C@H](CCC(=O)O)n3cc(CN)nn3)CC2)nc(N2CCN(C(=O)[C@H](CCCCN)n3cc([C@@H](N)CC(N)=O)nn3)CC2)n1,46%,-13,3,nt,56µM*,nt
COc1ccc2[nH]cc(CCNc3ncncc3-c3ccc(C(=O)N(C)C)cc3)c2c1,nt,nt,nt,-27%[0.501 µM],nt,nt
CCn1cc(Cl)c(C(=O)Nc2nc3ccccc3n2CCN2CCCCC2)n1,4%,-14,-24,-4%,?,79µM*
O=C(CN1CCN(Cc2ccc(F)cc2)C1=O)NCc1ccc(F)cc1,25%,nt,nt,-28%[59 µM],-14%,6%
CC(C)c1ccc(C(=O)N2CCCC(c3cc(C(=O)Nc4ccc5c(c4)OCO5)no3)C2)cc1 (stereo not given),nt,2,-1,nt,nt,nt
CC(=O)c1ccc(N=Nc2ccc(C)cc2)cc1,?,?,?,7.9µM*,7.9µM*,7.9µM*
Cc1ccc(OCC(=O)Nc2nc(-c3ccc(Br)cc3)ns2)cc1,23%,nt,nt,9%[59 µM],-15%,-1%
COc1cc(CNc2ccc(N3CCCC3)cc2)ccc1OCc1ccccc1F,20µM*,?,?,10µM*,11µM*,25µM*
O=C(CN1CCCc2ccccc21)N/N=C/c1ccc(O)cc1O,-11%,-27,?,79µM*,?,-27%
O=C(Nc1nc2ccccc2[nH]1)c1ccc(S(=O)(=O)N2CCOCC2)cc1,10%[57 µM],nt,-1,46%,-14%,-21%
CCN1CCN(CCCN(Cc2ccco2)C(=S)Nc2ccc(C)c(Cl)c2)CC1,27%,-5,-13,35µM*,-24%,-29%
CC(=O)Nc1sc(N/N=C/c2ccc(C)cc2)nc1-c1ccc(C)cc1,?,nt,-10,?,45µM*,?
CC1CC=CC2C1C(=O)N(Cc1ccccc1)C2c1ccc(Br)cc1F (stereo not given),63%,nt,nt,nt,5%,nt
CCc1nc2ccc(C(=O)NCCc3ccccn3)cn2c1N(C)CCC(C)C,nt,-1,-5,nt,nt,nt
SMILES,HP1b binding inh,CtBP-E1A inh,Six1-Eya2 blk,G9a inh,JMJD2A Tudor inh,BAZ2B inh
Oc1ccc(-c2n[nH]c(=S)n2Cc2ccccc2)cc1,-8%,0,-3,1.1µM*,32µM*,1%
CC(C)(C)c1ccc(C(=O)NNc2ncnc3c2cnn3-c2ccc(Cl)cc2)cc1,47%,nt,nt,9%[59 µM],-17%,-2%
Cn1c(=O)c2cc(NC(=O)CCc3ccccc3)ccc2n1-c1ccccc1F,nt,-1,1,nt,nt,nt
COc1cccc(/C=N/Nc2nnc(C)n2N)c1O,42%,-88*,-73*,14%,?,5%
COCCNC(=O)COC(=O)CSCc1nc2ccccc2s1,19%,-2,8,79µM*,-15%,9%
O=C(c1cnn2c1NC(c1ccc(Br)cc1)CC2C(F)(F)F)N1CCN(C23CC4CC(CC(C4)C2)C3)CC1 (stereo not given),10%,-5,-11,28µM*,-19%,-30%
CCOC(=O)c1cnc2ccc(OCC)cc2c1N1CCN(c2ccccc2OC)CC1,22%,-4,-27,-21%,-32%[57.1 µM],?
CC1=C(C(=O)O)N2C(=O)C(NC(=O)c3nn(C)cc3Cl)C2SC1 (stereo not given),2%,-2,-8,?,-16%[11.4 µM],-11%
CN(C)S(=O)(=O)c1ccc(Cl)c(NC(=O)COC(=O)/C=C/c2ccco2)c1,14%,7,-6,?,-20%,56µM*
COc1ccc(NC(=O)/C=C/c2ccc(C)o2)cc1S(=O)(=O)N1CCOCC1,-4%,-17,-24,6.3µM*,-17%,?
O=C(c1ccccc1)c1cc(Cl)ccc1N1C(=O)C=CC1=O,10µM*,2,0,1.8µM*,18µM*,79µM*
COc1ccc(Nc2nc(-c3sc(NC(C)=O)nc3C)cs2)cc1,nt,nt,nt,40µM*,nt,6%
COc1ccc(Nc2nnc(SCC(=O)NC3CCS(=O)(=O)C3)s2)cc1 (stereo not given),37%,2,-13,14µM*,-3%,-2%
O=C(CN1CCCc2ccccc21)N/N=C/c1ccccc1,7%,-12,-11,45µM*,-32%,?
Cc1nn(-c2ccccc2)c(OC(=O)c2ccc(Cl)cc2)c1S(=O)(=O)c1ccccc1,20%,nt,nt,?,-24%,-30%
Cc1cccc(N=N/C(=C\O)C(=O)c2cccs2)c1,?,-14,-20,28µM*,25µM*,11µM*
CCOc1ccc(-c2cc(NC(=O)Nc3ccc(Cl)cc3)c(C(=O)OC)s2)cc1,30%,nt,nt,20%[59 µM],3%,-2%
O=c1[nH]c2ccc(S(=O)(=O)N3CCN(S(=O)(=O)c4c(F)cccc4F)CC3)cc2[nH]c1=O,nt,nt,nt,nt,-30%,nt

# Bioassay records deposited in PubChem BioAssay by National Center for Advancing Translational Sciences (NCATS).
